Assay results taken from the supplement of paper PMC13380429.

Experiments:
[1] = tested on: Vero E6 infected with SARS-CoV-2; assay: morphology score (similarity to uninfected cells); higher = more like uninfected cells; settings: 24 h
[2] = tested on: Vero E6 infected with SARS-CoV-2; assay: SARS-CoV-2 infection rate relative to infected DMSO; higher = more infection, active = 60 or less; settings: 24 h

Compound	morphology score [1]	SARS-CoV-2 infection rate [2]
O=C(Nc1ccc(-c2ccncc2)cc1)N[C@H](CO)c1ccccc1 (0.833333 µM)	0.489	94% (inactive)
N#CC[C@@H](C1CCCC1)n1cc(-c2ncnc3[nH]ccc23)cn1 [ruxolitinib-(S)] (10 µM)	0.62	105% (inactive)
C#CCN[C@@H]1CCc2ccccc21 [rasagiline] (10 µM)	0.0975	115% (inactive)
O=P(O)(O)C(Cl)(Cl)P(=O)(O)O [clodronic-acid] (10 µM)	-0.00847	92% (inactive)
OCCN1CCN(CCCN2c3ccccc3Sc3ccc(C(F)(F)F)cc32)CC1 [fluphenazine] (0.833333 µM)	-0.174	116% (inactive)
COc1cc(OC2CCN(C)CC2)ccc1Nc1ncc2c(n1)n(C1CCCC1)c(=O)n2C (0.833333 µM)	0.126	98% (inactive)
Cc1ccc([N+](=O)[O-])cc1S(=O)(=O)N(C)/N=C/c1cnc2ccc(Br)cn12 (0.833333 µM)	0.0254	112% (inactive)
COc1ccc2c(c1)[C@]13CCCC[C@@H]1[C@H](C2)N(C)CC3 [dextromethorphan] (10 µM)	-0.0426	112% (inactive)
CN(C)C(=N)NCCC[C@H](N)C(=O)O [asymmetrical-dimethylarginine] (10 µM)	0.217	95.5% (inactive)
COc1cc2c(NC3CCN(C)CC3)nc(N3CCCN(C)CC3)nc2cc1OCCOCCN(C)C (10 µM)	0.108	110% (inactive)
CCCCc1ncc(/C=C(\Cc2cccs2)C(=O)O)n1Cc1ccc(C(=O)O)cc1 [eprosartan] (10 µM)	0.0906	106% (inactive)
C=CC(=O)Nc1cccc(Nc2nc(Nc3ccc(NC4CN(CCF)C4)cc3OC)ncc2C(F)(F)F)c1 (0.833333 µM)	-0.356	118% (inactive)
CCCNCC(O)COc1ccccc1C(=O)CCc1ccccc1 (stereo unspecified) [propafenone] (0.833333 µM)	-0.109	110% (inactive)
CC(C)C[C@H](NC(=O)[C@H](CCc1ccccc1)NC(=O)CN1CCOCC1)C(=O)N[C@@H](Cc1ccccc1)C(=O)N[C@@H](CC(C)C)C(=O)[C@@]1(C)CO1 [carfilzomib] (0.833333 µM)	0.00273	42% (active)
O=C1NCN(c2ccccc2)C12CCN(CC1COc3ccccc3O1)CC2 (stereo unspecified) [spiroxatrine] (10 µM)	-0.179	114% (inactive)
CS(=O)(=O)c1ccc(-c2cc(Br)sc2-c2ccc(F)cc2)cc1 (10 µM)	0.0351	104% (inactive)
CN(C)CCC(c1ccc(Br)cc1)c1ccccn1 (stereo unspecified) [brompheniramine] (10 µM)	-0.0213	106% (inactive)
O=C(O)CCCCCCNC1c2ccccc2CCc2ccccc21 [amineptine] (10 µM)	0.118	105% (inactive)
O=C(O)c1ccccc1Nc1cccc(OCc2ccc3ccccc3n2)c1 (10 µM)	0.0319	95.5% (inactive)
Cc1cccc(C)c1NC(=O)C1CCCCN1C (stereo unspecified) [mepivacaine] (10 µM)	0.171	97.5% (inactive)
O=C(O)C1CN(Cc2ccc(-c3nc4cc(Cc5ccccc5F)ccc4s3)c(F)c2)C1 (10 µM)	-0.0698	113% (inactive)
CCc1cc2cc(OC)c(OC)cc2c(Cc2ccccc2)n1 [moxaverine] (10 µM)	0.495	86% (inactive)

Compound	morphology score [1]	SARS-CoV-2 infection rate [2]
CC(C)(F)C[C@H](N[C@@H](c1ccc(-c2ccc(S(C)(=O)=O)cc2)cc1)C(F)(F)F)C(=O)NC1(C#N)CC1 [odanacatib] (10 µM)	0.161	96.5% (inactive)
COC(=O)c1sccc1S(=O)(=O)Nc1ccc(Nc2ccccc2)cc1OC (10 µM)	0.112	95% (inactive)
COc1ccc(COc2ccc(Cc3cnc(N)nc3N)cc2OC)cc1 (10 µM)	-0.072	112% (inactive)
CCn1c2ccccc2c2cc(Nc3ccnc(NCCCN4CCOCC4)n3)ccc21 (0.833333 µM)	0.235	93% (inactive)
CC(C)c1ccc(NC(=O)Cn2cnc3c2c(=O)n(C)c(=O)n3C)cc1 (10 µM)	0.0452	109% (inactive)
C/C(=C(\CCOP(=O)(O)O)SC(=O)c1ccccc1)N(C=O)Cc1cnc(C)nc1N [benfotiamine] (10 µM)	-0.0264	112% (inactive)
CC[C@H](C)[C@H](N)C(=O)O [isoleucine] (10 µM)	0.202	106% (inactive)
O=c1[nH]c2ccccc2n1CCCN1CCN(C(c2ccccc2)c2ccccc2)CC1 [oxatomide] (10 µM)	-0.0451	106% (inactive)
NS(=O)(=O)c1ccc(-n2nc(C(F)(F)F)cc2-c2ccc(Cl)cc2)cc1 (10 µM)	0.0527	106% (inactive)
CC(C)c1cnn2c(NCc3ccccc3)cc(NCCCCCCN)nc12 (10 µM)	0.714	41% (active)
O=C1Nc2cc(Cl)c(Cl)cc2N2CCNC[C@H]12 (10 µM)	0.179	108% (inactive)
CN(C)C(=N)NC(=N)N [metformin] (10 µM)	-0.00931	108% (inactive)
CCOC(=O)c1ncn2c1[C@@H]1CCCN1C(=O)c1cc(OC)ccc1-2 (10 µM)	0.286	95% (inactive)
O=c1c(O)c(-c2ccc(O)cc2)oc2cc(O)cc(O)c12 [kaempferol] (10 µM)	0.215	108% (inactive)
O=C1[C@@H]2[C@H]3CC[C@H](C3)[C@@H]2C(=O)N1CCCCN1CCN(c2ncccn2)CC1 [tandospirone] (10 µM)	-0.0978	99% (inactive)
C/C=C(/C(=C/C)c1ccc(O)cc1)c1ccc(O)cc1 [dienestrol] (10 µM)	-0.0419	96% (inactive)
COC(=O)N[C@@H](C)CNc1nccc(-c2cn(C(C)C)nc2-c2cc(Cl)cc(NS(C)(=O)=O)c2F)n1 [Encorafenib (LGX818)] (0.833333 µM)	0.0501	95% (inactive)
Cc1cn([C@H]2C=C[C@@H](CO)O2)c(=O)[nH]c1=O [stavudine] (10 µM)	0.031	106% (inactive)
C=C[C@@]1(C)CC(=O)[C@]2(O)[C@@]3(C)[C@@H](O)CCC(C)(C)[C@@H]3[C@H](O)[C@H](OC(C)=O)[C@@]2(C)O1 [colforsin] (10 µM)	0.455	83% (inactive)
CCCCC/C=C\C/C=C\CCCCCCCC(=O)NCCCC(=O)O [GABA-linoleamide] (10 µM)	0.105	97.5% (inactive)
CNS(=O)(=O)CCc1ccc2[nH]cc(C3CCN(C)CC3)c2c1 [naratriptan] (10 µM)	0.0727	104% (inactive)
